Jurkat NFkB inh: inhibitors of the PMA/ionomycin-induced NF-kB reporter in Jurkat cells; PMA/ionomycin-induced NF-kB luciferase reporter, luminescence; inhibition, % at 4 µM; hit rate 0.53% among 330,000; AID 435003; in the data active means inhibition above about 50%
Gli-Sufu block: antagonists of Gli-Sufu signaling; Sufu-KO-LIGHT fibroblasts, Gli luciferase reporter luminescence; inhibition, % at 5 µM; hit rate 0.74% among 340,000; AID 588413;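 active means inhibition above about 55%, limit read from the data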;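 further: 0% = DMSO-treated cells and 100% = wells with medium but no cells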
Mdm2-MdmX inh: inhibitors of human Mdm2/MdmX interaction; SaOS-2 split-luciferase Mdm2/MdmX complementation, luminescence; inhibition, % at 8 µM; AID 485346; hit rate 3% among 330,000;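 active means inhibition of at least 50% at 8 µM in the primary screen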
697 NFkB inh: inhibitors of the PMA/ionomycin-induced NF-kB reporter in 697 B cells; 697 B-cell NF-kB luciferase reporter, 16 h; inhibition, % at 4 µM; hit rate 0.33% among 330,000; AID 435022; in the data active means inhibition above about 35%
Beta apoptosis: blocks beta cell apoptosis; INS-1E cytokine-induced death, ATP luminescence, 48 h; percent of positive-control rescue, neutral wells zero; protection from apoptosis, % (concentration not given with the values); hit rate 0.8% among 300,000; AID 435005;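 active means Every replicate reaches about 75%, or at least half do and their mean reaches it too, limit read from the data; inconclusive means At least half of replicates reach the limit but their mean does not; inactive means Under half of replicates reach the limit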;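 further: 0% = cytokine-treated negative control wells and 100% = positive control rescue; higher means more ATP so stronger rescue from cytokine killing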
Mdm2-MdmX conf: confirmation of human Mdm2/MdmX interaction inhibitors. shares compounds with Mdm2-MdmX inh. Mdm2-MdmX binding, luminescent assay. inhibition, % at 8 µM. hit rate 55% among 10,000. AID 489028; in the data active means inhibition above about 40%
Full FLuc ctr: inhibits full-length luciferase, flagging false Mdm2/MdmX hits; shares compounds with Mdm2-MdmX inh; SaOS-2 full-length luciferase counterscreen, luminescence; inhibition, % at 8 µM; hit rate 77% among 6,200; AID 504607;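 active means mean inhibition at 8 µM reaching about 37%, which flags the compound as non-specific, limit read from the data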;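 further: p53-null SaOS-2 cells with luciferase driven by a doxycycline-inducible promoter; compound on cells about two nights before reading with doxycycline added after day one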
Numbers without * were called inactive; ? = inconclusive; . = not tested or not shown. This is a sample that favours compounds with a hit; in the whole collection about 4% have one here.

SMILES	Jurkat NFkB inh	Gli-Sufu block	Mdm2-MdmX inh	697 NFkB inh	Beta apoptosis	Mdm2-MdmX conf	Full FLuc ctr
Cc1ccc(C)c(OCCSc2nnc(-c3cccnc3)n2N)c1	4	-16	12	19	-2	.	.
CCCCC#Cc1ccc2c(c1)COc1c3ccccc3nn1-2	-140	-10	-123	-228	3	.	.
Cc1ccc(S(=O)(=O)c2nc(S(=O)(=O)c3ccccc3)sc2N2CCN(CCO)CC2)cc1	26	18	53*	2	.	11	.
CCN(CC)S(=O)(=O)c1ccc(OC)c(NC(=O)/C=C/c2ccco2)c1	0	-3	-1	15	-5	.	.
Cc1ccccc1C(=O)N1CCN(c2ccc(NC(=S)NC(=O)c3cccs3)cc2)CC1	12	-15	53*	-36	9	40	75*
C=C(C)CN(CC)c1nc(N)c2c(N)nc3c(c2c1C#N)CC(=O)N3C12CC3CC(CC(C3)C1)C2	35	-15	84*	16	56	54*	41*
O=C(C1=C[C@H](C2CCCCC2)C[C@H](OCc2ccc(CO)cc2)O1)N1CCN(Cc2ccc3c(c2)OCO3)CC1	4	-5	52*	14	.	24	.
O=C(Nc1nc(-c2ccc(F)c(F)c2)cs1)Nc1ccc(F)cc1F	-2	3	83*	-18	61	62*	15
CC(C)(C)n1nnnc1C(c1ccc(C(F)(F)F)cc1)N(Cc1ccc(F)cc1)Cc1ccco1 (centres undefined)	47	16	90*	3	107*	27	.
C=CCOc1ccc(/C=C/C(=O)OCC(=O)N(C)CC(=O)Nc2ccccc2Cl)cc1	9	-9	6	5	-1	.	.
CCCCNc1c(-c2cccc(-c3cc(C(C)=O)cs3)c2)nc2ccc(C)cn12	10	11	81*	-3	2	58*	60*
CC[C@H](C)[C@@H](C(=O)NCCCCCCCCCCC(=O)N1CCN(C(=O)OC(C)(C)C)CC1)n1cc(CCCCN=C(NC(=O)OC(C)(C)C)NC(=O)OC(C)(C)C)nn1	36	.	64*	-62	112*	25	.
CC(C)=C(NC(=O)c1ccccc1)C(=O)Nc1cccc(C(=O)O)c1	-13	-2	4	4	-2	.	.
CCN(C(=O)CSc1nnc(CNc2cccc(OC)c2)n1C1CCCCC1)C1CCS(=O)(=O)C1 (centres undefined)	-12	-7	0	13	.	.	.
CCOC(=O)c1c(NC(=O)Cc2cccs2)sc(C(=O)NC2CCCC2)c1C	-21	11	28	-32	8	.	.
CC(C)(C)NC(=O)CCN(/N=C/c1ccccc1F)C1=NS(=O)(=O)c2ccccc21	6	-6	20	2	6	.	.
CCN(CCCNC(=O)COc1cc(=O)n(CC)c2ccccc12)Cc1ccccc1	-16	21	59*	17	-11	46*	93*
CCOc1cccc(C(=O)Nc2ccc3oc(-c4cccnc4)nc3c2)c1	21	19	12	-14	-7	.	.
O=C(CSc1nc2cc([N+](=O)[O-])ccc2n1-c1ccccc1)NCc1ccc2c(c1)OCO2	32	-4	56*	4	4	22	.
COc1ccc(CCNC(=O)CSc2nc3[nH]c(=O)cc(O)c3s2)cc1	6	-12	-20	-2	-13	.	.
CCc1nc(SCC(=O)Nc2ccc3c(c2)OCCO3)c2oc3ccccc3c2n1	-26	8	86*	-36	10	9	.
CC(=O)N1CCc2c(sc(NC(=O)CCS(=O)(=O)c3ccc(C)cc3)c2C#N)C1	8	7	52*	13	20	41*	78*
CCOC(=O)C1(CC2CCCCO2)CCN(Cc2cn[nH]c2-c2cccc(F)c2)CC1 (centres undefined)	14	7	-8	-13	-11	.	.
O=C(N/N=C/c1cc(Br)c(Br)s1)c1ccncc1	16	-1	51*	6	85*	31	.
CCN1CCN(CCNC(=O)c2ccc(/C=C3\Sc4ccccc4N(Cc4ccccc4F)C3=O)cc2)CC1	-10	6	92*	6	4	52*	46*
SMILES	Jurkat NFkB inh	Gli-Sufu block	Mdm2-MdmX inh	697 NFkB inh	Beta apoptosis	Mdm2-MdmX conf	Full FLuc ctr
COc1ccc(-n2cc(-c3ccccc3)c3c(N4CC(C)OC(C)C4)ncnc32)cc1 (centres undefined)	-5	-12	64*	-24	9	50*	84*
CC1(C)Oc2ccc(C(=O)NN)cc2NC1=O	-10	-9	17	3	-2	.	.
O=C(Nc1ccc(Cl)cc1)Nc1nnc(CSCc2ccc(Cl)cc2)s1	27	19	98*	-18	?	21	.
S=C(Nc1cc(Cl)cc(Cl)c1)NC1CCN(Cc2ccccc2)CC1	7	31	95*	21	-6	34	.
CCC1C(=O)N=C(SCC(=O)Nc2cccc3ccccc23)NC1=O (centres undefined)	15	0	-7	4	.	.	.
COC(=O)c1c(O)c2c([nH]c1=O)CCCC2	8	12	12	16	-2	.	.
Cc1ccc(C(=O)Nc2nn(C)c3cccc(F)c23)cc1	-4	-6	12	6	.	.	.
CCn1nc(C)c(CN2CCC(C(=O)Nc3cccc(-c4cccc(F)c4)c3)CC2)c1C	16	24	53*	14	-1	18	.
COc1ccc(-c2ccc3c(c2)S(=O)(=O)c2cccc(C(=O)NCc4ccccc4Cl)c2C3=O)cc1OC	-5	-4	22	10	14	.	.
Cc1ccc(Sc2nnc(Cc3ccccc3)c3ccccc23)cc1	-6	6	53*	-10	-6	24	.
Cc1cccc(N2CCN(C(=O)Cc3cn(C)c4ccccc34)CC2)c1C	-1	12	53*	-23	.	43*	55*
O=C1CN(C(=O)c2ccccc2)c2ccccc2N1	9	7	-7	16	-7	.	.
COc1ccccc1-c1oc2ccccc2c1C#CC1(N)CCCCC1	13	-1	74*	20	7	34	.
CCOc1ccccc1NC(=O)COC(=O)c1c[nH]c2ccccc12	48	-2	48	-51	.	.	.
CCC(=O)N1CCN(c2ccc(Cl)cc2NC(=O)c2cccc([N+](=O)[O-])c2)CC1	-3	-11	55*	-1	4	6	.
Cc1ccc(OC(=O)C2CCN(C(=O)c3ccccc3C)CC2)c(Br)c1	-2	12	8	-10	.	.	.
O=[N+]([O-])c1ccc(NC(=S)NCCc2ccc(F)cc2)cc1	1	11	86*	-16	76*	63*	86*
COc1ccccc1NC(=O)C(=O)N/N=C(\C)CC(=O)Nc1ccccn1	-1	.	-20	-5	0	.	.
Cc1cc(N2CCOCC2)ccc1/C=C1\NC(=O)N(Cc2ccccc2F)C1=O	12	15	71*	-1	8	10	.
O=C(c1cnn2c(C(F)(F)F)cc(-c3ccccc3)nc12)N1CCCCC1c1cccnc1 (centres undefined)	9	10	12	17	4	.	.
COc1ccc(S(=O)(=O)Nc2ccccc2OC)cc1NC(=O)c1cc2ccccc2oc1=O	-43	-19	73*	-32	2	-52	.
